Measurements as given in ChEMBL document CHEMBL3988442, “University of Dundee, Small-Polar-MMV Screening Library” (2021).
The whole screen tested about 69,000 compounds, of which about 950 (1.4%) showed an effect of 50% or more. What follows is part of a selection rich in strong results, with near analogues and random picks from the rest.

Tested on: Mycobacterium tuberculosis
Assay: Cornell M. t heat shock assay; also: in the data most compounds retested in dose-response had high values
Format: functional, organism-based
Set-up: dose or concentration left out as unconfirmed

SMILES | Percent Effect
CNC(=O)COC1COC2(CCN(Cc3cccnc3)CC2)C1.O=C(O)C(F)(F)F (stereo not given) | 22.59%
Cc1cc(C2CCCN(CC(=O)N3CCCc4ccccc43)C2)n[nH]1 (stereo not given) | -30.42%
c1ccc(Oc2ncccc2CNCc2ccccn2)cc1 | 69.15%
C[C@H](N)Cn1nc(-c2cccs2)oc1=O.Cl | -14.47%
CSCC(C)C(=O)NCc1c(C)nc2cc(=O)[nH]n2c1C (stereo not given) | 9.376%
O=C(NC(Cc1ccsc1)c1nccs1)C1CC1 (stereo not given) | -16.41%
CC1(c2ccccc2)CCCN(Cc2nnc(-c3cccnc3)o2)C1 (stereo not given) | 31.3%
Cc1ccc(C(N)c2cccc(S(C)(=O)=O)c2)c(C)c1.Cl (stereo not given) | 1.87%
O=C(O)CC(O)(CC(=O)O)C(=O)O.O[C@@]1(c2ccccn2)CC[C@H]2CN(Cc3ccccn3)C[C@H]21 | 3.038%
CN1CCc2cc(C(=O)N(C)C)c(NCC3CC3)nc2CC1.O=C(O)C(F)(F)F.O=C(O)C(F)(F)F | -30.07%
Cc1ccccc1C(C)NC(=O)Cc1c(C)nc2cc(=O)[nH]n2c1C (stereo not given) | 33.63%
CC(C)CCNC(=O)c1csc(NC2CC2)n1 | 43.35%
CN(C)Cc1nc(C(=O)N2CCCC(COc3ccc(F)cc3)C2)cs1 (stereo not given) | -4.47%
Oc1cc(C2CCCN(Cc3cccs3)C2)nc(-c2ccccn2)n1 (stereo not given) | 99.87%
O=C(CN1CCCC(c2ccn[nH]2)C1)Nc1nc2c(s1)CCCC2 (stereo not given) | 102.5%
CS(=O)(=O)CC(=O)N1C[C@@H]2CN(Cc3ccoc3)CCO[C@@H]2C1 | -0.05269%
Cc1ccc(-c2cn[nH]c2C2CCCN(c3ncccn3)C2)cc1 (stereo not given) | -0.9903%
COCCn1ccc2ccc(C(=O)O)cc21 | -0.8971%
Cn1cccc1C(=O)N1CCC2(CCN2c2ncccn2)C1.O=C(O)C(F)(F)F (stereo not given) | 8.832%
CC(C)Cn1ccnc1CNC(=O)NC(C)c1nccs1 (stereo not given) | 55.14%
O=S(=O)(c1ccc2c(c1)OCCO2)N1CCc2ccccc2C1 | -4.595%
CN(Cc1n[nH]c2c1CCCC2)c1nc(C2CC2)nc2c1CCNCC2 | 1.399%
Cl.Fc1cccc(F)c1Cn1c(C2CCNCC2)cc2cccnc21 | -5.947%
CC(C)OCc1nn(C)c2c1CN(Cc1cccs1)CC2.O=CO | 3.631%
COc1ccc(-c2nc(CNC(C)Cn3cccn3)cs2)cc1 (stereo not given) | 58.05%
